Screening results deposited in PubChem by National Center for Advancing Translational Sciences (NCATS).
Compounds with a hit are over-represented: about 2.8% of the library has one in this group of screens.
FH mod: Identification of activators of human fumarate hydratase by quantitative high-throughput screening; AID 1347055, 2019; Potency, µM (top dose mostly 79.9 µM), for the others: at the highest dose activity change, negative = inhibition, actives largely listed as inhibitors; FH coupled MDH/diaphorase resazurin fluorescence, 15 min; Fumarate hydratase, mitochondrial (Homo sapiens), P07954; hit rate 0.22% among 54,000; also: potency is read from the fitted curve at half-maximal effect; % is scaled to controls: 0 for no effect and ±100 for the full control effect; the screen sought activators but most active calls are inhibition curves; nearly all actives have a fitted effect of over 45% in size
GPR32 ag: agonists of human resolvin D1 receptor DRV1 (GPR32) | activation, % at 76.9 µM | O75388 | hit rate 2.5% among 48,000 | CHO-K1 GPR32 beta-arrestin PathHunter luminescence, 90 min; zero percent set by DMSO-only wells;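 active = activation of at least 60% and not above a set upper limit, about 1 call in 100 departs from these limits; inconclusive = activation of 40% to 60%, or above that upper limit; inactive = activation under 40%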; also: 0% is about no effect
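Readings come from a cell-based beta-arrestin complementation format: CHO-K1 GPR32 stable cells (2,500/well) treated 90 min with compounds, then beta-Gal substrate added for 1 h before chemiluminescence imaging.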
B2AR arrestin ag: ADRB2 beta-arrestin recruitment | P07550 | 44,000 tested, under 10 active | Potency, µM (highest dose often 46.1 µM), most hits filed as activators | AID 1347077 | HTLA Tango cells, beta-arrestin recruitment, luciferase luminescence, 18 h;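 also: potency is read from the fitted curve at half-maximal effect; 0% = DMSO and full agonism = EC100 isoproterenol or metaproterenol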
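Ligand-induced beta-arrestin recruitment to recombinant beta2-AR is measured via a tTA-driven luciferase reporter in Tango cells after 18 hr compound exposure at 37 degrees C. Concentrations span up to 46 microM.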
GALC G270D act: enhancers of human galactocerebrosidase G270D mutant activity in cells; hit rate 0.1% among 45,000; 145M-Twi-hGALC-G270D cells (Twitcher mouse brain line with human GALC G270D), HMU-beta-Gal fluorescence, 48 h; P54803; Potency, µM (doses to about 57.5 µM), hits mostly activators; AID 1159614; also: potency is read from the fitted curve at half-maximal effect; 0% is about no effect; nearly all actives have a fitted effect of over 65% in size
Target sequence (P54803 whole entry G286D): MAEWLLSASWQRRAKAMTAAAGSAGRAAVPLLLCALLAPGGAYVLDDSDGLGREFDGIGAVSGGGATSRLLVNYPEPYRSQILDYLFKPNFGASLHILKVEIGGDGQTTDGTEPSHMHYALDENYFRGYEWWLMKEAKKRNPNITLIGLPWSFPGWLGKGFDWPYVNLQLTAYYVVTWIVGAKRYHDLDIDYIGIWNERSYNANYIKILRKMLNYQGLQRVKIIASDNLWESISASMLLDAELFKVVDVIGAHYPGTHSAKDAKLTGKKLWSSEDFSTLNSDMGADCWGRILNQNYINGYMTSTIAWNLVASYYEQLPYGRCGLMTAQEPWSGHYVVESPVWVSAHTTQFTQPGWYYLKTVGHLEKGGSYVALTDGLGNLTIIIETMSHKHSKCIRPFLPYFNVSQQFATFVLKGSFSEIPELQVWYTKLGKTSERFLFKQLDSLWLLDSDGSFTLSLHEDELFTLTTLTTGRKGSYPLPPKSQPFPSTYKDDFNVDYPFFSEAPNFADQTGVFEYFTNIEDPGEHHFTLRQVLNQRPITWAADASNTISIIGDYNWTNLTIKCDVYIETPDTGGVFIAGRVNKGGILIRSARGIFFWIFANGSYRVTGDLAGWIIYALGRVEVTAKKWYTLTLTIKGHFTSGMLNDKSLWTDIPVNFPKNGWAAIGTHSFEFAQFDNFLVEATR
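Fluorescence readout: HMU-β-gal cleavage by mutant GALC (0.1 mM final, citrate/phosphate pH 5.2 with 1 mg/mL taurocholate), stopped with carbonate/bicarbonate plus Triton X-100. Cells: murine Twitcher 145M-Twi expressing human G270D GALC; qHTS for activators.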
Starred values were filed as active, the others as inactive; i = inactive; ? = inconclusive; · = not tested or not shown; ! = a repeat was not active; [ ] = remark or other dose. Unless noted, calls follow the shape of the dose curve; as a rule, active = well fitted curve in the direction sought with a large enough effect; inconclusive = small, poorly fitted or top-dose-only effect, or another doubt; inactive = no such curve, though single readings can be large; an effect the other way counts as inactive or inconclusive.

SMILES	FH mod	GPR32 ag	B2AR arrestin ag	GALC G270D act
CCN(CC)C(=O)Cn1c(=O)cc(C)c2c(C)nn(-c3cccc(Cl)c3C)c21	-10%	94*	i	i
Cc1cccc(NS(=O)(=O)c2ccc3nc(-c4ccccc4)[nH]c3c2)c1C	1%	86*	i	i
O=C(NCc1cccc(Cl)c1)C1CCN(c2nn3cc(-c4ccc(F)cc4)nc3s2)CC1	0%	62*	i	i
Cc1cc(C)c2c(CC(=O)Nc3nnc(C(C)C)s3)coc2c1	-5%	65*	i	i
COc1ccccc1N(CC(=O)NCCSCc1cccc(Cl)c1)S(C)(=O)=O	-11%	88*	i	i
COc1cc(N2CCN(C(C)=O)CC2)ccc1Nc1ncc(Cl)c(Nc2ccc(N3CCN(C(C)=O)CC3)cc2OC)n1	-11%	·	·	·
COC1(c2sc3c(N4CCOCC4)nc(-c4cnc(N)nc4)nc3c2C)COC1	-5%	·	·	·
Cc1[nH]c2ccccc2c1C1(O)C(=O)N(Cc2ccccc2)c2ccc(Br)cc21 (stereo not drawn)	?	?	i	i
CCOc1cccc(C(=O)Nc2ccc3oc(-c4cccnc4)nc3c2)c1	-5%	107*	i	i
C#Cc1cccc(Nc2ncnc3cc4c(cc23)OCCOCCOCCO4)c1	-4%	·	·	·
Nc1ncnc2c1ncn2CCNCCCCCO	7%	·	·	·
CCOc1ccc(CCNC(=O)c2cc3cc4ccc(OC)cc4nc3s2)cc1OCC	-14%	65*	i	i
CC1(C)CC[C@]2(C(=O)OC3OC(CO)C(O)C(O)C3O)CC[C@]3(C)C(=CCC4[C@@]5(C)CC[C@H](OC6OC(C(=O)O)C(O)C(OC7OC(CO)C(O)C(O)C7O)C6O)C(C)(C)C5CC[C@]43C)C2C1 (stereo partly drawn)	6%[20.6 µM]	·	·	·
Cc1cc(Br)ccc1NC(=O)c1coc(=O)c2ccccc12	-4%	72*	i	i
O=c1cc(CSc2n[nH]c(-c3ccccc3)n2)[nH]c2ccccc12	-14%	93*	i	i
Cc1ccccc1-c1nc2scc(CCNS(=O)(=O)c3ccccc3)n2n1	-25%	75*	i	i
CN1c2c(nc(N)[nH]c2=O)NC[C@@H]1CNc1ccc(C(=O)N[C@@H](CCC(=O)O)C(=O)O)cc1	13%	·	·	·
C[C@H]1O[C@@H](O[C@H]2CC[C@@]3(C)[C@H](CC[C@@H]4[C@@H]3C[C@@H](O)[C@]3(C)[C@@H](C5=CC(=O)OC5)CC[C@]43O)C2)C[C@H](O)[C@@H]1O[C@H]1C[C@H](O)[C@H](O[C@H]2C[C@H](O)[C@H](O[C@@H]3O[C@H](CO)[C@@H](O)[C@H](O)[C@H]3O)[C@@H](C)O2)[C@@H](C)O1	-1%[53.3 µM]	76*	·	i
O=C(Nc1cc(Cl)cc(Cl)c1)c1ccc(F)c(S(=O)(=O)NC2CCCCC2)c1	-21%	69*	i	i
Cc1ccc(CNc2ncnc3c2cnn3-c2ccc(C)cc2C)cc1	?	61*	i	i
[2H]C([2H])([2H])C(OC(=O)[C@H](C)N[P@](=O)(OC[C@H]1O[C@@H](n2ccc(=O)[nH]c2=O)[C@](C)(F)[C@@H]1O)Oc1ccccc1)C([2H])([2H])[2H]	12%	·	·	·
Cc1noc(C)c1S(=O)(=O)N1CCC(C(=O)Nc2ccc(Br)cc2)CC1	1%	5	i	i
CCc1nc(SCc2cc(=O)c3cc(C)ccc3[nH]2)n[nH]1	7%	0	i	i
CCOC(=O)CSc1nc2ccc(NC(=O)c3cccc(F)c3)cc2s1	-18%	73*	i	i
COc1ccc(NC(=O)c2coc(=O)c3ccccc23)cc1OC	-25%	-11	i	i
SMILES	FH mod	GPR32 ag	B2AR arrestin ag	GALC G270D act
O=C(Nc1cccc(C(F)(F)F)c1)Nc1cc(S(=O)(=O)NC2CC2)ccc1-c1ccsc1	19µM*!	·	·	·
CCN(CC)c1cc(C)c2cc(NC(=O)c3cccc(F)c3)ccc2n1	-22%	92*	i	i
Cc1ccc(Cn2c(C)c(CNC(C)c3ccccc3)c(C(=O)O)c2C)cc1 (stereo not drawn)	8%	0	i	i
COc1c(Cl)cc(C(=O)Nc2cccc(-c3nc4ccccc4[nH]3)c2)cc1Cl	-12%	106*	i	i
Cc1ccc(CN2CCCn3nc(C(=O)NCCc4ccc(Cl)cc4)cc3C2=O)cc1	-8%	115*	i	i
Clc1ccc(Cn2c(Cc3ccccc3)nc3ccccc32)cc1	-19%	·	·	·
Cc1ccc(CN2C(=O)C(O)(c3c[nH]c4ccccc34)c3cc(Cl)ccc32)cc1 (stereo not drawn)	?	87*	i	i
COc1ccc(N2CCOCC2)c2sc(NC(=O)N3CCC(C)(O)CC3)nc12	0%	·	·	·
Cc1ccc(CNC(=O)c2cccc(NC(=O)N3CCSc4ncccc43)c2)cc1	3%	92*	i	i
COc1cccc(CNCCSc2nnnn2C)c1OCc1ccc(Cl)cc1	-19%	116*	i	i
Cc1cccc(C(=O)NCCc2nc3ccccc3n2Cc2ccc(Cl)cc2)c1	-24%	17	i	i
CC1CC(=O)C2=C(O1)OC1(C)CCC3C(C)(C)C=CC(=O)C3(C)C1C2 (stereo not drawn)	-10%[53.3 µM]	·	·	·
N#CCC(C1CCCC1)n1cc(-c2ncnc3[nH]ccc23)cn1 (stereo not drawn)	-23%	·	·	·
Cc1noc(C)c1S(=O)(=O)Nc1ccc(C(=O)Nc2ccc(Br)cc2)cc1	?	95*	i	i
Cc1cccc2nc(-c3cccnc3)c(Nc3ccc(C(C)C)cc3)n12	-5%	61*	i	i
O=C(NCc1ccc(Cl)cc1Cl)c1cccc(N2CCCS2(=O)=O)c1	0%	62*	i	i
CSc1ccc(CCNC(=O)c2cc3n(n2)CCCN(Cc2ccc(C)cc2)C3=O)cc1	2%	13	i	i
O=C(NCCc1nc2ccccc2n1Cc1ccc(Cl)cc1Cl)c1ccco1	?	-26	i	i
COCCOc1cnc2ccn([C@H](C)c3nnc4c(F)cc(-c5cnn(C)c5)cn34)c(=O)c2c1	2%	·	·	·
C=C[C@H]1[C@H](O[C@@H]2O[C@H](CO)[C@@H](O)[C@H](O)[C@H]2O)OC=C(C(=O)OC)[C@H]1C[C@@H]1c2cc(O)c(O)cc2CCN1C(C)=O	8%[20.6 µM]	·	·	·
CC(=O)NC[C@H]1CN(c2ccc(N3CCN(C(=O)CO)CC3)c(F)c2)C(=O)O1	-7%	·	·	·
CCN(CC)CCCNC(=O)c1ccc(-c2nc(CN3CCc4ccccc43)c(C)o2)cc1	-3%	95*	i	i
CC(C)c1ccc(OCC(=O)Nc2c(Cl)ccc3nsnc23)cc1	-17%	45	i	i
CCOc1ccccc1C(=O)Nc1cc2c(cc1N1CCCCC1)n(C)c(=O)n2C	·	70*	i	·
C=C1C(=O)O[C@@H]2/C=C(\CO)CC/C=C(/C=O)C[C@H](O)[C@@H]12	-2%	·	·	·
Cc1noc(C)c1S(=O)(=O)Nc1ccc(C(=O)Nc2ccc(C(C)C)cc2)cc1	-13%	91*	i	i
Cc1ccc(Nc2c(-c3ccc(O)cc3)nc3cccc(C)n23)cc1	-6%	117*	i	i
